Results from PubChem BioAssay (NCI).
Where “and” joins values, the source holds several entries; their conditions need not be identical. Equal entries are not always repeated. The panel holds about 79,000 compounds, 15% with a hit somewhere; the sample as a whole holds those more often. Rule as the data show it: active = growth inhibition above about 70%; inactive = the rest.

Experiments:
[1] = NCI Yeast Anticancer Drug Screen. Data for the rad50 strain (AID 155);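 also: 0% = growth of vehicle-only cultures of the same strain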; conditions: S. cerevisiae rad50 strain growth inhibition, hits give high values; at 50.0 µM unless noted
In short: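 Genetically altered yeast (DNA repair pathway); compound treatment; growth inhibition vs vehicle ctrl.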

[2] = NCI Yeast Anticancer Drug Screen. Data for the mec2-1 strain (AID 157); conditions: S. cerevisiae mec2-1 strain, hits give high values; at 50.0 µM unless noted
In short: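 Test agents were screened against the mec2-1 yeast strain, with defined DNA repair or cell cycle alteration. Growth was scored as inhibition against vehicle-only controls.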

[3] = NCI Yeast Anticancer Drug Screen. Data for the sgs1 mgt1 strain (AID 161);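 also: 0% = growth of cultures given vehicle only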; conditions: S. cerevisiae sgs1 mgt1 strain, hits give high values; at 50.0 µM unless noted
In short: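 Read-out: growth inhibition vs vehicle controls. Cells: mutant yeast strain deficient in DNA damage repair.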

[4] = NCI Yeast Anticancer Drug Screen. Data for the cln2 rad14 strain (AID 165);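 also: 0% = growth equal to vehicle treated cultures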; conditions: S. cerevisiae cln2 rad14 strain, hits give high values; at 50.0 µM unless noted
In short: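 Growth of compound-exposed yeast (cln2 rad14 genotype) measured and expressed as inhibition relative to vehicle.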

[5] = NCI Yeast Anticancer Drug Screen. Data for the bub3 strain (AID 167); conditions: S. cerevisiae bub3 mutant strain, hits give high values; at 50.0 µM unless noted
In short: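 Yeast carrying a defined mutation is treated with each compound, and growth is compared with that of vehicle-exposed cells to give inhibition.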

[6] = NCI Yeast Anticancer Drug Screen. Data for the mlh1 rad18 strain (AID 175); conditions: S. cerevisiae mlh1 rad18 strain growth inhibition, hits give high values; at 50.0 µM unless noted
In short: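 In this whole-cell yeast screen, a strain with altered DNA damage repair is challenged with compound, and its growth is measured against matched vehicle-treated controls.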

Measured: growth inhibition

CC(=O)O[C@H]1[C@@H](OC(C)=O)C(C)(C)/C=C/[C@H](C)C(=O)[C@@]2(OC(C)=O)C[C@@](C)(OC(C)=O)[C@H](OC(C)=O)[C@@H]2[C@H]2OC(=O)CC[C@@]2(OC(=O)c2ccccc2)[C@@H]1OCC(C)C
inactive: [1] 3.85% | [2] -2.15% | [3] -15.8% | [4] 36% | [5] -22.3% | [6] -0.15%

CCOc1ccc(C(C)c2cc3c(cc2OCC(=O)O)OCO3)cc1 (stereo not given)
inactive: [1] 0.65% | [2] -6.4% | [3] -8.45% | [4] 25.1% | [5] -6.9% | [6] -11.6%

CCOC(=O)Nc1ccc(F)cc1C
inactive: [1] 14.8% | [2] 5.3% | [3] -7.55% | [4] -4% | [5] 7.3% | [6] -1%

COc1ccc(/C(=C(/c2ccc(OC)cc2)C2CC2)C2CC2)cc1
inactive: [1] -5.3% | [2] 7.25% | [3] 11% | [4] -14.8% | [5] 5.45% | [6] 10.6%

S=c1c2[nH]cnc2ncn1CCSC1=NC=NC2=NC=NC21 (stereo not given)
inactive: [1] 27.8% | [2] -23.6% | [3] -26.9% | [4] -22.8% | [5] -55% | [6] -8.6%

CN1C(=O)OC2OC(C)(c3ccc(S(=O)(=O)c4ccccc4)cc3)C(=O)CC21 (stereo not given)
inactive: [1] -7.1% | [2] 22.7% | [3] -10.5% | [4] -27% | [5] 5.65% | [6] 2.25%

CCN(CC)c1ccc(N=Nc2ccc(-c3nc4cccnc4o3)cc2)cc1
inactive: [1] -21.4% | [2] -19.2% | [3] -22.9% | [4] -1.7% | [5] 2.15% | [6] -39.3%

CCCCCCCCCCCCCCCCCCNC(=S)N/N=C/c1ccccc1[N+](=O)[O-]
inactive: [1] -17.1% | [2] 2.75% | [3] -20.1% | [4] 4.95% | [5] -13.1% | [6] -7.65%

O=C1C2=C(C(=O)C3=C1C1CCC3C1)C1CCC2C1
inactive: [1] 4.1% | [2] -34.1% | [3] -11.7% | [4] -15.2% | [5] -5.25% | [6] 0.7%

CC(Oc1ccccc1)C(=O)NC(=S)Nc1cccc2ccccc12 (stereo not given)
inactive: [1] -10.2% | [2] -3.5% | [3] -3.35% | [4] -19.6% | [5] 20.9% | [6] 4.85%

Cc1ccc(C(=O)C[n+]2ccc3ccccc3c2)c(O)c1
inactive: [1] -17.1% | [2] -17.9% | [3] -20.2% | [4] -51.9% | [5] -14.3% | [6] 1.25%

COc1cc(CCC(NC(C)=O)c2cccc(O)c(=O)c2)cc(OC)c1OC (stereo not given)
inactive: [1] -10.2% | [2] -4.6% | [3] 17.2% | [4] -33.5% | [5] -3.35% | [6] 8.1%

CCC(C)(C)c1ccc(C(=O)OC)o1
inactive: [1] 4.1% | [2] 16.2% | [3] -5.55% | [4] -13.3% | [5] -7.3% | [6] -13.8%

ONc1ccc2c(c1)C1C(C3C2C2(Cl)C(Cl)=C(Cl)C3(Cl)C2(Cl)Cl)C2(Cl)C(Cl)=C(Cl)C1(Cl)C2(Cl)Cl (stereo not given)
inactive: [1] 35.8% | [2] 13.6% | [3] 7.55% | [4] 19.6% | [5] 24.9% | [6] 24.6%

CSc1cccc(NC(=S)NC(=O)c2ccccc2)c1
inactive: [1] -0.25% | [2] -8.15% | [3] -0.65% | [4] -2.4% | [5] 2.55% | [6] -17.4%

O=S(=O)(c1ccc(Cl)cc1)S(=O)(=O)c1ccc(Cl)cc1
inactive: [1] 18.8% | [2] 8.5% | [3] 8.6% | [4] -18.4% | [5] 4.5% | [6] 10.4%

COC(=O)c1ccccc1NC(=O)Nc1ncccn1
inactive: [1] -5.3% | [2] 2.4% | [3] -7.2% | [4] -10.1% | [5] -11.2% | [6] -11.5%

Nc1ncnc2c1ncn2CC(O)CN(CCO)CCO (stereo not given)
inactive: [1] 13.1% | [2] 7.95% | [3] -3.7% | [4] 8.2% | [5] -10.8% | [6] 18.6%

CCSc1nc2n(c(=S)n1)CCN2C
inactive: [1] 15.4% | [2] -3.5% | [3] 13.8% | [4] 6.5% | [5] 22.6% | [6] 18.2%

NNC(=O)Oc1cccc2ccccc12
inactive: [1] 22.1% | [2] 19.3% | [3] 9.9% | [4] -4.4% | [5] 36.4% | [6] 42.5%

CCOC(=O)c1sc(C(=O)O)cc1-c1cccs1
inactive: [1] 3.9% | [2] 9.65% | [3] 11.5% | [4] -5.6% | [5] -10.6% | [6] 15%

CC(C)C1N(N2C(=O)CS(=O)(=O)C2C(C)C)C(=O)CS1(=O)=O (stereo not given)
inactive: [1] 3.45% | [2] -15.1% | [3] -6.8% | [4] 6.75% | [5] -9.15% | [6] 24.3%

O=CC(O)C(O)C(O)C(O)C(O)C(O)CO (stereo not given)
inactive: [1] 16% | [2] 10.7% | [3] 28.1% | [4] -1.55% | [5] 5.9% | [6] 19.6%

COC(=O)C(CCC1(C)OCCO1)C(C)=O (stereo not given)
inactive: [1] -10.4% | [2] -0.85% | [3] -9% | [4] 7.65% | [5] -1.55% | [6] -13%

Cc1ccccc1Cc1nccc2c1[nH]c1ccccc12
inactive: [1] -3% and -0.7% | [2] -11.5% and -15.1% | [3] -9.05% | [4] -29.5% | [5] -8.45% | [6] -16.9% and 50.1%

CNCc1cc(Br)cc(Br)c1O
inactive: [1] 6.9% | [2] -6.2% | [3] 15.4% | [4] -43.1% | [5] 1.45% | [6] -2.6%

C#CCSC(=S)NNc1ccccc1
inactive: [1] 33.1% | [2] 29.1% | [3] 33.1% | [4] 6.2% | [5] 60.8% | [6] 24.8%

COc1ccc(C2c3cc(OC)c(OC)cc3C(Cc3ccc([N+](=O)[O-])cc3)C2c2ccc([N+](=O)[O-])cc2)cc1OC (stereo not given)
inactive: [1] 10.7% | [2] 19.8% | [3] -4.15% | [4] 16.1% | [5] 23.2% | [6] 6.55%

Cc1c2c(c(O)c3sccc13)C(C)(C)OC2=O
inactive: [1] -3.75% | [2] -1.8% | [3] -9.6% | [4] -59% | [5] -26.4% | [6] -3.1%

CCOC(=O)c1sc(SC)nc1NC(=O)c1ccccc1
inactive: [1] -18.4% | [2] -9% | [3] -5.45% | [4] 3.2% | [5] -3.4% | [6] -33.2%

NC(=O)C(N)CC12CC3CC(CC(C3)C1)C2 (stereo not given)
inactive: [1] -6% | [2] -18.2% | [3] -10.6% | [4] 17.7% | [5] 10.7% | [6] -4.7%

O=[N+]([O-])c1ccccc1S(=O)(=O)c1cccc2c1NCCC2
inactive: [1] 33.8% | [2] 12.3% | [3] 33.5% | [4] 31.4% | [5] 48% | [6] 46.9%

Cc1cccc(C(=O)NNC(=O)C(=O)NNC(=O)c2cccc(C)c2)c1
inactive: [1] 3.6% | [2] 43.6% | [3] -3.1% | [4] -0.05% | [5] 24.6% | [6] 26.9%

N=c1ccccn1C(=O)C1=Cc2cc(Cl)cc(Cl)c2OC1
inactive: [1] -15.6% | [2] 0.75% | [3] -1.85% | [4] -25.8% | [5] 7.65% | [6] -2.25%

O=C(O)c1cccnc1C(=O)O
inactive: [1] -23.8% and 10.8% | [2] -8.85% and -5.35% | [3] 2.65% and -2.2% | [4] -30.2% and 10.3% | [5] -12% and -28.2% | [6] 3.9% and 8.65%

COc1cccc(C(=O)c2ccncc2C)c1OC
inactive: [1] -14.6% | [2] -4.45% | [3] 9.95% | [4] -7.95% | [5] 28% | [6] -8.1%

O=C(c1ccccc1)C(C(Nc1ccccc1)c1ccccc1)N1CCOCC1 (stereo not given)
inactive: [1] 6.65% | [2] -5% | [3] -16% | [4] -47.3% | [5] 27.4% | [6] 22.6%

CC(=C(C#N)C#N)c1csc2ccccc12
inactive: [1] 9.1% | [2] 14.8% | [3] -4.35% | [4] -34.5% | [5] -14.8% | [6] 21.9%

CNC(CCCCC1CCCCC1)C(=O)O (stereo not given)
inactive: [1] 8.2% | [2] 3.4% | [3] 12.1% | [4] -10.8% | [5] -8.2% | [6] -0.2%

C=C[C@@]1(C)C=C2CC[C@@H]3[C@](C)(CCC[C@@]3(C)C(=O)O)[C@H]2CC1
inactive: [1] 67.5% | [2] 37.8% | [3] 31.3% | [4] 52.1% | [5] 35.1% | [6] 55.2%
